Rows were chosen to be rich in hits. Some 3.1% of all compounds tested hit in one or more screens of this group.
DRD3 antagonist: qHTS of D3 Dopamine Receptor Antagonist: qHTS; D3R cells, DiscoveRx beta-arrestin luminescence, antagonist mode; active compounds read low; AID 652054, 2013; hit rate 2.5% among 360,000; max response, negative = inhibition, %; in the data active = max response below about -50%; inconclusive = no clear call, values can overlap the other calls; note: % is set by controls: 0 for no effect and ±100 for the full control effect
Target sequence (P35462 whole entry, looked up): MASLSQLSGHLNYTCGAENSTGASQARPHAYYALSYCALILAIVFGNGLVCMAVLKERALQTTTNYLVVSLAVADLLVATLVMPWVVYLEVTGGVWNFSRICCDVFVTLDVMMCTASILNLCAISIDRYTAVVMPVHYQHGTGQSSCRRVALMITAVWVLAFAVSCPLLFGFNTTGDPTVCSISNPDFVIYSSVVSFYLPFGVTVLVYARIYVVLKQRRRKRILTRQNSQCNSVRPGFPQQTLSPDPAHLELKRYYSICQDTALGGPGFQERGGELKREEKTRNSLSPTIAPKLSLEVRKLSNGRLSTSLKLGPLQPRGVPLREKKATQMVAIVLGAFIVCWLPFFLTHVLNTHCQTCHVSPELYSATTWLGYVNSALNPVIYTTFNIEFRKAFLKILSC
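Cells expressing the human receptor were seeded at 1500 cells/well, incubated overnight at 37 degrees C in 5% CO2, then exposed to library compounds with dopamine controls for 90 minutes at 37 degrees C before luminescent detection.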
D3 ag: qHTS of D3 Dopamine Receptor Agonist: qHTS | D3R DiscoveRx beta-arrestin cells, luminescence, 90 min | max activation, % | hit rate 0.58% among 410,000; in the data active = max activation above about 30%; note: 0% is about no effect
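Agonist mode: compounds and dopamine controls were applied to plated cells for 90 min at 37 degrees C after an overnight attachment at 1500 cells/well. Luminescent read-out followed 30 - 60 minutes at room temperature with DiscoveRx detection reagent.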
RGS4 inhibitor: Inhibitors of Regulator of G Protein Signaling (RGS) 4: qHTS | Transcreener GDP fluorescence polarization, RGS4-accelerated GTP hydrolysis | Potency, µM (titrated, usually from 114 µM), for the others: at the top dose activity change, negative = inhibition, most hits filed as inhibitors | hit rate 0.039% among 390,000 | AID 504845, 2011; active = well fitted inhibition curve with a large enough effect; inconclusive = small, poorly fitted or top-dose-only effect; inactive = no such curve, though single readings can be large or run the other way; note: potency is the fitted concentration of half-maximal effect; % is set by controls: 0 for no effect and ±100 for the full control effect; nearly all actives have a fitted effect of over 75% in size
Target sequence (P49798 whole entry, looked up): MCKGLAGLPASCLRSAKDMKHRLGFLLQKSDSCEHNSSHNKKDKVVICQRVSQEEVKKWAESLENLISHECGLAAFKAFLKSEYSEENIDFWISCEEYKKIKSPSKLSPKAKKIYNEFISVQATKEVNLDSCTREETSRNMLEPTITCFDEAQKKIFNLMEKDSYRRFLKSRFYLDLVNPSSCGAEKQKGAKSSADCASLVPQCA
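MLSMR compounds (23 nl, pin-transferred) preincubated 10 min at room temperature with a 500nM (2x) first reagent, then RGS4 at 900nM (2x) plus Transcreener GDP mix added; fluorescence polarization (620/688 nm) read before and after 90 min at 30 °C.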
uPA surface inh: qHTS for Inhibitors of Cell Surface uPA Generation | cell surface uPA generation assay, qHTS | hit rate 0.31% among 330,000 | Potency, µM (series often up to 38.3 µM), without a hit: top-dose activity change, negative = inhibition, usual class: inhibitors; active = well fitted inhibition curve with a large enough effect; inconclusive = small, poorly fitted or top-dose-only effect; inactive = no such curve, though single readings can be large or run the other way; tested in mouse RAW 264.7 cells; note: potency is the fitted concentration of half-maximal effect; % is set by controls: 0 for no effect and ±100 for the full control effect; nearly all actives have a fitted effect of over 55% in size
An asterisk follows results filed as active; ? = inconclusive; nt = no result given; [ ] = remark or other dose.

SMILES	DRD3 antagonist	D3 ag	RGS4 inhibitor	uPA surface inh
O=C(c1ccccc1Cl)N1CCNCC1	-5	7	20%	7%
Cc1ccc(C(C)C)c(OCC(=O)Nc2c(C(=O)c3ccccc3)oc3ccccc23)c1	nt	5	-5%	nt
Cc1c(C#N)c(O)n(CCO)c(=O)c1N=Nc1ccc2c(c1)COC2=O	-59*	-46	10%	-5%
COc1ccc(/C=C2/CCC(CN3CCOCC3)C2=O)cc1 (configuration not stated)	-67*	-22	?	-11%
O=C1N(c2ccccc2C(F)(F)F)O[C@@]1(c1ccccc1)C1CCCCC1	-57*	-18	0%	-9%
OC(COc1ccc(Cl)cc1)CN1CCN(c2ccccc2)CC1 (configuration not stated)	-87*	-2	15%	14%
CC(=O)c1c(C)[nH]c(C(=O)NCCN2CCC(C)CC2)c1C	-51*	-19	-13%	-2%
Cc1ccc2c(=O)c(CN3CCCCCC3)c(C)[nH]c2c1C	-17	-7	-10%	8%
COc1ccc(OC)c(CNc2ncnc3onc(-c4ccc(Cl)cc4)c23)c1	nt	-5	5%	nt
COc1cc2ccc(=O)oc2cc1O	10	6	-19%	-10%
O=C(O)Cc1c[nH]c2ccccc12	-2	-14	16%	2%
CCN(CC)CCCCNc1ncc2cc(-c3cc(OC)cc(OC)c3)c(NC(=O)NC(C)(C)C)nc2n1	-8	0	11%	7.1µM*
Cc1nc2cccnc2n1-c1cccc(C(=O)NCc2ccc(OC(C)C)cc2)c1	nt	2	18%	nt
COc1ccccc1N1CCN(C(=O)c2cn(C)c3ccc(S(=O)(=O)N(C)C4CCCCC4)cc3c2=O)CC1	nt	0	10%	nt
CC(=O)Nc1c2c3c(cccc3n(C)c1=O)C(=O)c1ccccc1-2	-51*	-15	?	-2%
CCc1ccc2ncc3c(-c4ccc(F)cc4)nn(CC(=O)NC4CCCCC4)c3c2c1	nt	4	-13%	nt
COCc1cc(C)nc(SCC[N+](C)(C)CC(=O)Nc2cccc(C)c2)c1C#N	-2	-8	20%	16%
CCCC(C)c1oc(=O)cc(O)c1C (configuration not stated)	-3	60*	-28%	7%
CCc1nc2ccc(C(=O)NCCOc3ccc(OC)cc3)cn2c1N(CCC(C)C)CCN(C)C	-89*	-28	nt	nt
CSc1cccc(NS(=O)(=O)c2ccc3[nH]cc(C(=O)N4CCCCCC4)c(=O)c3c2)c1	nt	9	-10%	nt
CCCCN(C)CCOc1ccccc1OCC	-98*	-19	12%	6%
O=C(CN(C(=O)CNS(=O)(=O)c1ccccc1)C1CCCC1)NCC1CCCO1 (configuration not stated)	-53*	2	-7%	-1%
O=C(OCC(=O)N1CCCCC1)c1cc(NS(=O)(=O)c2ccc(Cl)c([N+](=O)[O-])c2)ccc1O	-50*	-8	-37%	-2%
CCOc1ccc2oc(C(=O)OCC(=O)NC3CC3)c(C)c2c1	-18	4	10%	9%
COc1cccc(C(=O)Nc2sc3c(c2C(=O)O)CCCC3)c1	0	3	8%	-20%
SMILES	DRD3 antagonist	D3 ag	RGS4 inhibitor	uPA surface inh
CCN(C#N)c1nc(NC(C)C)nc(NC(C)C)n1	15	32*	27%	nt
CC(C)(C)NCCOc1ccc(Br)cc1	-52*	-10	-28%	1%
CC(O)C(NS(=O)(=O)c1ccc(Cl)cc1)C(=O)OCC(=O)c1ccc2c(c1)NC(=O)CO2 (configuration not stated)	4	-5	-27%	7%
Cc1cccc(N2C(=O)CSC23C(=O)N(Cc2cccc(C(F)(F)F)c2)c2ccccc23)c1 (configuration not stated)	nt	-11	-31%	nt
Cc1cc(C)n2nc(SCC(=O)Nc3cccc(C(F)(F)F)c3)nc2n1	nt	-5	12%	nt
CCOc1ccc(NC(=O)CN2CCN(C3CCCCC3)C(=O)C2=O)cc1	nt	-25	19%	nt
Cc1c(C(=O)NC(C)c2ccccc2)sc2ncnc(N(C)C3CCCCC3)c12 (configuration not stated)	nt	3	-11%	nt
O=C(c1cc2ccccc2o1)c1nc2c(n1O)CCCCC2	-79*	-4	-26%	-3%
CCCN1CCN(C(=O)Nc2ccc(OCC)cc2)CC1	2	0	-4%[11.4 µM]	8%
COC(=O)c1ccc(NS(=O)(=O)c2cc(-c3cc(C)no3)ccc2OC)cc1	-52*	1	10%	?
C=CC(=O)NN(C)c1ncc(C(F)(F)F)cc1Cl	2	-1	19%	3.5µM*
O=S(=O)(/C(=C\c1ccc(C(F)(F)F)cc1)c1nc2ccccc2[nH]1)c1ccccc1	-93*	-12	?	-10%
Cc1cc(NC(=O)Nc2cccc(Cl)c2)no1	-3	1	nt	nt
O=C(O)c1ccc(NC2=C(Cl)C(=O)c3ccccc3C2=O)cc1	?	-23	?	-13%
Cc1ccc(NC(=S)NCCO)c(C)c1	-56*	-7	-23%	5%
CCOC(=O)Cc1nnc(NC(=O)CSc2ccc(Cl)cc2)s1	-53*	-1	-7%	nt
O=[N+]([O-])/C=C/c1cn(Cc2ccc(Cl)cc2)c2ccccc12	-53*	-4	-41%	-11%
O=C(NCc1cccc(F)c1)c1ccc2nc(N3CCCCC3)sc2c1	nt	-8	21%	nt
CCOC(=O)C1=C(Cn2cnc3ccccc32)NC(=O)NC1c1ccc(Cl)cc1 (configuration not stated)	28	32*	-16%	nt
C(=N\N1CCN(Cc2ccccc2)CC1)/c1cccs1	-73*	1	-2%	-2%
CCC(C)OC(=O)c1[nH]c2c(c1C)C(=O)CC(c1ccc(N(C)C)cc1)C2 (configuration not stated)	-11	5	-10%	10µM*
Cc1cccc(NC(=O)Cn2cnc3sc(C)c(S(=O)(=O)N4CCC(C)CC4)c3c2=O)n1	49	35*	-15%	2%
CCC(=O)N[C@@H]1CCc2cccc(OC)c2C1	nt	nt	468%[56.9 µM]	nt
O=S(=O)(CC(CN1CCCCC1)N1CCCCC1)c1ccccc1 (configuration not stated)	?	-9	-5%	8.9µM*
Cc1ccc(C)c(N2CCN(C(=O)C3CCCN(c4ncnc5c4nc4n5CCCCC4)C3)CC2)c1 (configuration not stated)	59	31*	-3%	4%
N/C(=N\OC(=O)/C=C/c1ccccc1Cl)c1cccnc1	4	14	-17%	-1%
CCCC(=O)Nc1ccc(NC(=O)Cc2ccccc2)cn1	-19	-4	12%	2%

Screening results from PubChem.
